Assay results taken from the supplement of paper PMC9262897, “Low-cost anti-mycobacterial drug discovery using engineered E. coli” (Nature Communications, 2022).
Counter-ions that a name gives are not always drawn. ± gives the standard deviation of the averaged measurements.

How the values were obtained:
Test in all cases: growth (OD600 after 10 h); higher = more growth (less inhibition)
[1] = test system: E. coli TESEC Alr+ wild-type control; conditions: compound 0.1 mM; raw OD600 reference: median of DMSO wells 0.241, cell-free background 0.041
Method: (§1)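 TESEC Mtb Alr E. coli, or the Alr+ wild-type control, in 384-well plates with Prestwick library compounds at 0.1 mM and 1% DMSO, across arabinose induction levels of 1E3 to 1E7 nM. Growth is read as OD600 after 10 h at 37 °C in triplicate biological replicates.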

E. coli TESEC Mtb Alr [2] = conditions: compound 0.1 mM
Method: as §1

E. coli TESEC Mtb Asd = conditions: compound 0.1 mM
Method: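 TESEC E. coli strains in which the native enzyme is deleted and replaced by arabinose-inducible Mtb Asd, DapB, CysH or TrpD, each grown in its selective medium. Strains were screened against the Prestwick library at 0.1 mM and 1% DMSO in 384-well format at low and high arabinose induction. Growth is read as OD600 after 10 h in triplicate.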

[3] = test system: E. coli TESEC Alr+ wild-type control; conditions: compound 0.1 mM; raw OD600 reference: median of DMSO wells 0.49, cell-free background 0.052
Method: (§2)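 TESEC Mtb Alr E. coli (ΔaraC ΔtolC ΔentC Δalr ΔdadX, arabinose-inducible Mtb Alr) or the Alr+ wild-type control strain, grown in defined M9-fructose medium without D-alanine in 96-well plates with Prestwick library compounds at 0.1 mM and 1% DMSO. Low Alr induction is 0.1 µM arabinose and high induction is 10 mM arabinose.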

E. coli TESEC Mtb Alr [4] = conditions: compound 0.1 mM; remark: listed apart in the source
Method: as §2

[5] = arabinose 1000 nM, raw OD600 reference: median of DMSO wells 0.294, cell-free background 0.041
[6] = arabinose 10000 nM, raw OD600 reference: median of DMSO wells 0.264, cell-free background 0.041
[7] = arabinose 100000 nM, raw OD600 reference: median of DMSO wells 0.201, cell-free background 0.041
[8] = arabinose 1000000 nM, raw OD600 reference: median of DMSO wells 0.193, cell-free background 0.041
[9] = arabinose 10000000 nM, raw OD600 reference: median of DMSO wells 0.146, cell-free background 0.041
[10] = arabinose induction (level): High, raw OD600 reference: median of DMSO wells 0.331, cell-free background 0.041
[11] = arabinose induction (level): Low, raw OD600 reference: median of DMSO wells 0.417, cell-free background 0.041
[12] = arabinose 100 nM, raw OD600 reference: median of DMSO wells 0.413, cell-free background 0.052
[13] = arabinose 10000000 nM, raw OD600 reference: median of DMSO wells […], cell-free background 0.052

Row | Structure (SMILES) | growth [1] | growth (E. coli TESEC Mtb Alr [2]; [5]) | growth (E. coli TESEC Mtb Alr [2]; [6]) | growth (E. coli TESEC Mtb Alr [2]; [7]) | growth (E. coli TESEC Mtb Alr [2]; [8]) | growth (E. coli TESEC Mtb Alr [2]; [9]) | growth (E. coli TESEC Mtb Asd; [10]) | growth (E. coli TESEC Mtb Asd; [11]) | growth [3] | growth (E. coli TESEC Mtb Alr [4]; [12]) | growth (E. coli TESEC Mtb Alr [4]; [13])
1 | CC(NCCc1ccc(O)cc1)C(O)c1ccc(O)cc1 (stereo not drawn) [Ritodrine hydrochloride] | 0.234 ± 0.0026 | 0.313 ± 0.011 | 0.2537 ± 0.0014 | 0.21 ± 0.032 | 0.176 ± 0.0022 | 0.144 ± 0.0063 | 0.251 ± 0.027 | 0.348 ± 0.055 | 0.56 ± 0.074 | 0.408 ± 0.0081 | 0.36 ± 0.019
2 | NC(=O)c1cc[n+](CC2=C(C(=O)[O-])N3C(=O)[C@@H](NC(=O)[C@@H](c4ccccc4)S(=O)(=O)O)[C@H]3SC2)cc1 [Cefsulodin sodium salt] | 0.257 ± 0.0041 | 0.309 ± 0.014 | 0.235 ± 0.007 | 0.228 ± 0.006 | 0.2032 ± 0.0015 | 0.145 ± 0.0069 | 0.33 ± 0.084 | 0.423 ± 0.028 | 0.636 ± 0.015 | 0.366 ± 0.012 | 0.356 ± 0.014
3 | CCCCCCNC(=O)n1cc(F)c(=O)[nH]c1=O [Carmofur] | 0.1489 ± 0.00094 | 0.215 ± 0.024 | 0.176 ± 0.017 | 0.108 ± 0.0064 | 0.0803 ± 0.0054 | 0.112 ± 0.0029 | 0.235 ± 0.029 | 0.359 ± 0.026 | 0.508 ± 0.04 | 0.349 ± 0.056 | 0.134 ± 0.014
4 | Cc1ccc(-c2ncc(Cl)cc2-c2ccc(S(C)(=O)=O)cc2)cn1 [Etoricoxib] | 0.17 ± 0.0023 | 0.241 ± 0.006 | 0.213 ± 0.0045 | 0.184 ± 0.014 | 0.15 ± 0.0079 | 0.161 ± 0.0033 | 0.266 ± 0.076 | 0.241 ± 0.0033 | 0.388 ± 0.0074 | 0.414 ± 0.0091 | 0.281 ± 0.018
5 | CC(=O)O[C@@]12CO[C@@H]1C[C@H](O)[C@@]1(C)C(=O)[C@H](O)C3=C(C)[C@@H](OC(=O)[C@H](O)[C@@H](NC(=O)OC(C)(C)C)c4ccccc4)C[C@@](O)([C@@H](OC(=O)c4ccccc4)[C@H]21)C3(C)C [Docetaxel] | 0.266 ± 0.005 | 0.34 ± 0.0038 | 0.299 ± 0.014 | 0.311 ± 0.094 | 0.134 ± 0.011 | 0.206 ± 0.02 | 0.248 ± 0.011 | 0.373 ± 0.071 | 0.614 ± 0.12 | 0.4282 ± 0.0041 | 0.297 ± 0.0093
6 | O=C1CCC(N2C(=O)c3ccccc3C2=O)C(=O)N1 (stereo not drawn) [Thalidomide] | 0.248 ± 0.0061 | 0.283 ± 0.0041 | 0.269 ± 0.014 | 0.204 ± 0.012 | 0.192 ± 0.0034 | 0.135 ± 0.0057 | 0.392 ± 0.098 | 0.461 ± 0.035 | 0.513 ± 0.072 | 0.424 ± 0.0084 | 0.346 ± 0.0072
7 | COc1ccc2[nH]cc(CCNC(C)=O)c2c1 [Melatonin] | 0.246 ± 0.0061 | 0.29 ± 0.0068 | 0.27 ± 0.005 | 0.204 ± 0.029 | 0.183 ± 0.0071 | 0.1406 ± 0.0012 | 0.252 ± 0.066 | 0.348 ± 0.11 | 0.521 ± 0.086 | 0.409 ± 0.01 | 0.354 ± 0.013
8 | C=CCN1CCCC1CNC(=O)c1cc2nn[nH]c2cc1OC (stereo not drawn) [Alizapride HCl] | 0.234 ± 0.0057 | 0.277 ± 0.0082 | 0.271 ± 0.01 | 0.218 ± 0.025 | 0.191 ± 0.0082 | 0.143 ± 0.0052 | 0.299 ± 0.032 | 0.373 ± 0.05 | 0.536 ± 0.045 | 0.406 ± 0.011 | 0.336 ± 0.011
